# Laboratory results published in publication PMC13494018.
# Values without a mark were called inactive. No rule for the calls is given here.
# Target: CD276, Q5ZPR3
# Sequence (Q5ZPR3 whole entry): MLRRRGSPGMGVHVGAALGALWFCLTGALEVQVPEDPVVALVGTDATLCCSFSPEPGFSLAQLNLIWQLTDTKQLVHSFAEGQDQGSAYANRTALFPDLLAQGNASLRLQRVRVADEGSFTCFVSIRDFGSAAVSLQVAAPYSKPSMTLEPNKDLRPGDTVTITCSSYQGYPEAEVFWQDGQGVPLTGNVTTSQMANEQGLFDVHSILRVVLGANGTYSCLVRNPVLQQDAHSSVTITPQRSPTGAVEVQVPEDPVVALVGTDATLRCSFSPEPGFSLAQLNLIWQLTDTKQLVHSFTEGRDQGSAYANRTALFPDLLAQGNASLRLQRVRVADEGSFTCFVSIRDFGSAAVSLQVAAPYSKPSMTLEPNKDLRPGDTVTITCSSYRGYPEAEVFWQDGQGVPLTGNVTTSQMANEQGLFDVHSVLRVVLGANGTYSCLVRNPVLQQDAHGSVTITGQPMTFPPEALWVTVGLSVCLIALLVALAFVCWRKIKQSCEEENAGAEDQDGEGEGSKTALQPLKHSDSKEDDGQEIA
row,Binder,binding in a display sort
1,d2r2_design_ppi_370_dldesign_0_cycle1_af2pred (protein) RVISPAEIVELHTAANAALREALEGDPEAGLARLRAVADRAAALSPALGAALRAEAEGARAALAAAAAAAAA,not found
2,d2r2_design_ppi_429_dldesign_0_cycle1_af2pred (protein) AAAEALRRALGAVLVAAHEAANRAAAERGLAAAEEVLAAGRAAGHALAARHPGAALARRAVDSQVAASAHVARHIAARAAALR,not found
3,d2r2_design_ppi_470_dldesign_0_cycle1_af2pred (protein) AAARARAYVALWQAANRAFAAAFATGSDAALAAARAAAAAAGAVLPGGRDAFLATVDSQAAALRAARAAAAAAAAA,not found
4,d2r3_design_ppi_395_dldesign_0_cycle1_af2pred (protein) SREALRQAGQLAVQAQTLANRGLALLLADPAAAPEAQALLDQAAALGEQAPVAAPVAETGRAQFAALAARL,not found
5,d2r4_design_ppi_198_dldesign_0_cycle1_af2pred (protein) AASAAMRAFTAAYGAANAAVARLYAADPAAGAAAARALQAALDEALALGAATGVAGIEEGAAALAAAAAALAAEAAALAAA,not found
6,d2r6_design_ppi_32_dldesign_0_cycle1_af2pred (protein) MKEELKKALKNAEDAAATAKQVAASDPEAKAKVEELEKEARKLAKEGLEGTEEKAEEALKRVGELTREILRIASQQFAKQQA,not found
7,d2r6_design_ppi_69_dldesign_0_cycle0_af2pred (protein) ALEELRRRASELWRALSPEARQAAARAVNARVAGDEAAAEAILAEQEARDPEQGALARAAADAALAAIDLANAQAAAAARAAAAAA,not found
8,d2r6_design_ppi_69_dldesign_0_cycle1_af2pred (protein) GLEAAQAEASRLWRQLTPEGRAAAARAVNARVAGDTAAAAAILAAAKAADPAQGALAEAAAEALLRAIDLANAQAAAEAAARAAAA,not found
9,d2r6_design_ppi_95_dldesign_0_cycle1_af2pred (protein) AEAQAQAKAIVQQGYQDARALIDKYGLPVAAKVKVFNLVSAGAIIAEQGGTVEEVAAAVEAALAAAKAAAA,not found
10,d2r6_design_ppi_165_dldesign_0_cycle0_af2pred (protein) MEVVEKVAELARKAAEAVERNLGEGFALAIQAADLAAEHEEVAEEAAEAAEEVLRKRAEEHPEHRERLLRLAEDFRSAVAHLLAQKA,not found
11,d2r6_design_ppi_176_dldesign_0_cycle1_af2pred (protein) ALREEVEKKMGEVLDLLKELQEKKKKGELTPEQIELMQQSMRELAKAAGYLASGDKVEEAKKEAEKALELAKKALEE,not found
12,d2r6_design_ppi_231_dldesign_0_cycle1_af2pred (protein) AAAAEAAAAADERIATGAAAVAAMARVGARRGVEAARRLGERMLEAVTRAMAAEDPAAGARAREVGTAVFEAEIAAAAAAAAA,not found
13,d2r6_design_ppi_333_dldesign_0_cycle0_af2pred (protein) MEEEGKKKAEEALKKAEESLKLAKSGKKLKEAEKKFAEALSLMEEAKPYLNKNPEVNKKLSKKLGEAAKALIAAKA,not found
14,d2r6_design_ppi_356_dldesign_0_cycle0_af2pred (protein) SEEELEKTRASLEQLKGLAEWQAAQHPEQAPLYAEAARLAEEGMKATVEEARQLGAQASALLGRAVGAAAA,not found
15,d2r6_design_ppi_493_dldesign_0_cycle1_af2pred (protein) SATEAQVAAVKAKIDAATQAALNAHAARLTAAGIQAVIQTAYDASKAAGAEVKAGGDPEKAAAAAIKAVNDTAEAAAA,not found
16,d2r7_design_ppi_31_dldesign_0_cycle1_af2pred (protein) AEAEALEAGAQVLSIVTATRAQTVAAFAQDPALGRQMYRQLQAAVRLAETTAKAYPAVAAELLAAAAAARAEAQAAL,not found
17,d2r7_design_ppi_218_dldesign_0_cycle0_af2pred (protein) SAAEAEAKRYINHAETTLATAKQLAERSTPEQAARYYRAAGEIAWKDYEKAGEALSPEEGEKMRKKGKEVKEELEKKAKELEEK,not found
18,d2r7_design_ppi_460_dldesign_0_cycle1_af2pred (protein) AAALAAARAAAAAAAAEAVARAAAEGPGLGLLMANEAARLLREAAAGDAAEVRAAAARLLAFAEQAIAAARANRAQAAAAR,not found
19,d2r7_design_ppi_474_dldesign_0_cycle1_af2pred (protein) MASLEAGYQQFLDSIAALPLDRADAQLAAQAARHRELAARYAAAAEAAADPAVAARLRARARDHEAAAAAVEAIRAEVTARAAARA,not found
